The test addresses Thioredoxin reductase 1, cytoplasmic (Rattus norvegicus) (UniProt O89049). Description: qHTS Assay for Inhibitors of Mammalian Selenoprotein Thioredoxin Reductase 1 (TrxR1): Hit Validation in Primary Screen. The settings on record: recombinant TrxR1, NADPH fluorescence consumption, selenite substrate. The text has this: The selenoprotein thioredoxin reductase (TrxR; EC 1.8.1.9) is a FAD containing homodimeric pyridine nucleotide-disulfide oxidoreductase with many cellular roles. Together with NADPH and its prime substrate thioredoxin (Trx), the enzyme forms the core of the Trx system. The mammalian Trx system exerts a wide spectrum of functions including redox regulation, antioxidant defense, regulation of transcription factors as well as support of cell growth and replication. Many of these functions involve the reduction of Trx, which may subsequently reduce a number of different substrates including ribonucleotide reductase, peroxiredoxins or NFkB. […]
Assay protocol: 2 uL of reagents (buffer in column 4 as negative control and 90 nM rTrxR1 in columns 1-3 and 5-48) were dispensed into Greiner black solid-bottom 1,536-well assay plates, followed by 1 uL of NADPH (400 uM final concentration) to each well. […] The plate was immediately transferred to a ViewLux high-throughput CCD imager (PerkinElmer), wherein kinetic measurements of NADPH fluorescence (Ex 340 nm, Em 450 nm) were acquired (8 minute kinetic read). Read 1 was utilized to assess the capacity of a compound to serve as an rTrxR1 substrate, i.e. a decrease in NADPH fluorescence compared to the no-compound background is an indication of a substrate behavior for that particular compound. […]
In general terms: Quantitative high-throughput screening tests each substance at several concentrations.

This is one part of the list. Inconclusive results are not listed. Active and inactive are the calls of the source. Calls follow the shape of the dose curve; as a rule, active = well fitted inhibition curve with a large enough effect; inconclusive = small, poorly fitted or top-dose-only effect; inactive = flat fitted curve, though single readings scatter.

Sequence of Thioredoxin reductase 1, cytoplasmic (Rattus norvegicus) (O89049 whole entry, looked up): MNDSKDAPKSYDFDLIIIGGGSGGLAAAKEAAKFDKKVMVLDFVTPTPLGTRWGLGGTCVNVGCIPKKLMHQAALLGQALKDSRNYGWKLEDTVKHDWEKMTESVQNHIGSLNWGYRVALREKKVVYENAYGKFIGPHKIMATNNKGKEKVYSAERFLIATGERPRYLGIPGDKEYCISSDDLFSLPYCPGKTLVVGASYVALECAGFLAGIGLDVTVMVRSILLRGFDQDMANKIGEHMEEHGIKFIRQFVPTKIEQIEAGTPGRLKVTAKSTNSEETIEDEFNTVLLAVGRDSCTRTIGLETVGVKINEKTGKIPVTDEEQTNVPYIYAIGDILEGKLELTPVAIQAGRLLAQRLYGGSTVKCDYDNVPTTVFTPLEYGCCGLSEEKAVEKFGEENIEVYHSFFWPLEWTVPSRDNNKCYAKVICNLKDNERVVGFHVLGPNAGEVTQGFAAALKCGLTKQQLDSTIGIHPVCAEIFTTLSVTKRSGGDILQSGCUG

As for `CC1CCN(C(=O)c2ccc(S(=O)(=O)Cc3cc(F)ccc3F)c([N+](=O)[O-])c2)CC1`, the Potency was 2.38 µM (active).

Values taken from PubChem BioAssay AID652023 (National Center for Advancing Translational Sciences (NCATS), 2013).
